Inconclusive results are not listed. Activity calls are given as the source filed them. Unless noted, calls come from the whole dose curve; as a rule, active = well fitted curve in the direction sought with a large enough effect in the repeat runs; inconclusive = weak or mixed curves; inactive = no such curve, though single readings can be large; an effect the other way counts as inactive or inconclusive.
Assays:
[1] = qHTS assay to identify small molecule antagonists of the estrogen receptor alpha (ER-alpha) signaling pathway using the BG1 cell line in the presence of 0.1 nM 17-beta-estradiol - cell viability counter screen (AID 1259241); note: nearly all actives have a fitted effect of over 40% in size
How it was run: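 Following 5 days in phenol red-free medium with charcoal-stripped serum, VM7Luc4E2 cells received test compounds alongside 0.1 nM 17beta-estradiol (final) at 37C for 22 hr. Live cells were then quantified via protease-substrate fluorescence.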

[2] = qHTS assay to identify small molecule antagonists of the androgen receptor (AR) signaling pathway using the MDA cell line in the presence of 0.5 nM R1881 - cell viability counter screen (AID 1259242); note: nearly all actives have a fitted effect of over 45% in size
How it was run: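 Concentration-response screen of compounds for toxicity in MDA-kb2 reporter cells: 16 hr at 37C with 0.5 nM R1881, endpoint live-cell protease fluorescence measured in the reporter wells.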

[3] = qHTS assay to identify small molecule HDAC inhibitors (AID 1259364);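 note: wild-type HCT-116 cells with endogenous class I/II HDAC activity; top concentration of the series differs between compounds; nearly all actives have a fitted effect of over 45% in size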
How it was run: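 Screening used wild-type human colon HCT-116 cells incubated overnight, dosed with compounds for 2 hours, and assayed with a homogeneous luminogenic HDAC I/II reagent for 30 minutes at room temperature.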

[4] = qHTS assay to identify small molecule HDAC inhibitors - cell viability counter screen (AID 1259365); note: series mostly up to about 92 µM; nearly all actives have a fitted effect of over 50% in size
How it was run: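 HCT-116 wild-type, overnight attachment; 2hr drug exposure, 37C; CellTiter-Glo luminescent ATP readout after 30min RT.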

[5] = qHTS assay to identify small molecule agonists of the sonic hedgehog signaling (Shh) pathway - cell viability counter screen (AID 1259366); note: nearly all actives have a fitted effect of over 50% in size
How it was run: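 Compounds in DMSO were pin-transferred onto 3T3 Gli1-Luc cells that had settled 4hr; plates then stood 24hr at 37C and 5% CO2. One hour before the end, CellTiter-Fluor was added and fluorescence recorded.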

[6] = qHTS assay to identify small molecule antagonists of the sonic hedgehog signaling (Shh) pathway - cell viability counter screen (AID 1259367); note: nearly all actives have a fitted effect of over 55% in size
How it was run: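 Cytotoxicity was assessed in parallel with Shh reporter activity by measuring live-cell protease fluorescence (CellTiter-Fluor) in NIH/3T3 cells stably carrying Gli1-Luc, treated with compound under conditioned medium stimulation for 23 hr plus 1 hr reagent incubation.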

[7] = qHTS assay to identify small molecule agonists of the sonic hedgehog signaling (Shh) pathway (AID 1259368; calls by dose curve;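 note: NIH/3T3-derived 3T3Gli1-Luc cells carrying a stable Gli1-driven firefly luciferase reporter; series mostly up to about 92 µM; nearly all actives have a fitted effect of over 15% in size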)
How it was run: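 Hedgehog pathway agonism scored by increased firefly luciferase luminescence in 3T3Gli1-Luc cells treated 24 hr at 37 C; detection used a 30 min room-temperature reagent incubation.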

[8] = qHTS assay to identify small molecule antagonists of the sonic hedgehog signaling (Shh) pathway (AID 1259369; calls by dose curve; note: nearly all actives have a fitted effect of over 45% in size)
How it was run: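 NIH/3T3 stable Gli1-Luc clone, 2,000 cells/well, 4hr settle; cpd + conditioned medium 24hr; Luc reagent 30min RT; luminescence.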

[9] = target: Estrogen receptor beta (Homo sapiens) (UniProt Q92731); experiment: qHTS assay to identify small molecule antagonists of the estrogen receptor beta (ER-beta) signaling pathway (AID 1259378; active = well fitted inhibition curve with a large enough effect in the signal ratio in the repeat runs, not every such curve was filed as active; the % refers to the signal ratio; note: potency is the fitted concentration of half-maximal effect)
Estrogen receptor beta (Homo sapiens), sequence (Q92731 whole entry, looked up): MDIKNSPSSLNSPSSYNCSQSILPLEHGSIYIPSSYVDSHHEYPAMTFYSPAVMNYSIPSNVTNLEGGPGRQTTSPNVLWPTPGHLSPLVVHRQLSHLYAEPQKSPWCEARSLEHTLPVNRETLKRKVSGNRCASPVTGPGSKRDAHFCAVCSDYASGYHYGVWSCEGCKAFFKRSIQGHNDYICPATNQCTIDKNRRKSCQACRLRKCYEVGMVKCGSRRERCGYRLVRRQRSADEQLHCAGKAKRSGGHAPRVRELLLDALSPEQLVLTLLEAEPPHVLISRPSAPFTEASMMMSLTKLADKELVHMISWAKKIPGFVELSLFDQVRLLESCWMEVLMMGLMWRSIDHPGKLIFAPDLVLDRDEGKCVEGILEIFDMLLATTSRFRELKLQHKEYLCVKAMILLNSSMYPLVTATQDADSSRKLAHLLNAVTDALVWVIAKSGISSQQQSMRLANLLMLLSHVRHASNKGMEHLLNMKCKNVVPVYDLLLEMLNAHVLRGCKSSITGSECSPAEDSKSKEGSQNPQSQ
How it was run: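 ER-beta-UAS-bla HEK293T (GripTite) cells in 2% charcoal-stripped FBS medium were preincubated 6 hr at 37C, dosed with compound, then stimulated with 1 nM E2 (final) for 16 hr; beta-lactamase reporter read by B/G FRET fluorescence after 2 hr substrate loading.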

[10] = qHTS assay to identify small molecule agonists of the androgen receptor (AR) signaling pathway in the presence of an antagonist - cell viability counter screen (AID 1259379);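 note: MDA-kb2 human breast cancer cells carrying an MMTV luciferase reporter; series mostly up to about 92 µM; nearly all actives have a fitted effect of over 25% in size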
How it was run: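 MDA-kb2 viability measured by CellTiter-Fluor fluorescence in the same wells as the luciferase signal; nilutamide 3.0uM final; 15-point compound titration; 16 hr at 37C.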

[11] = qHTS assay to identify small molecule agonists of the estrogen receptor beta (ER-beta) signaling pathway - cell viability counter screen (AID 1259380); note: nearly all actives have a fitted effect of over 30% in size
How it was run: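 Measured: luminescence from CellTiter-Glo after 30 min at room temperature, added to wells already read for the LiveBLAzer FRET reporter (2 hr substrate); ER-beta-UAS-bla HEK293T cells had 16 hr compound treatment at 37C, 5% CO2.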

[12] = qHTS assay to identify small molecule antagonists of the estrogen receptor beta (ER-beta) signaling pathway - cell viability counter screen (AID 1259382); note: series mostly up to about 92 µM; nearly all actives have a fitted effect of over 55% in size
How it was run: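 Readout: luminescence, CellTiter-Glo, same wells as bla assay. System: ER-beta-UAS-bla GripTite HEK293T, 2% charcoal-stripped FBS. Exposure: compounds plus 1nM 17-beta-estradiol, 16 hr, 37C.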

[13] = qHTS assay to identify small molecule agonists or antagonists of the thyroid stimulating hormone receptor (TSHR) signaling pathway - wild type cell line counter screen (AID 1259384; calls by dose curve)
How it was run: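 Wild-type HEK293 cells were plated 18 h at 37 C/5% CO2, pin-dosed with compound plus Ro20-1724 medium, held 30 min at room temperature, then given cAMP-d2 and anti-cAMP-cryptate; fluorescence was read after 1 h. Fifteen concentrations, triplicate.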

[14] = target: Thyrotropin receptor (Homo sapiens) (UniProt P16473); experiment: qHTS assay to identify small molecule antagonists of the thyroid stimulating hormone receptor (TSHR) signaling pathway (AID 1259385; calls by dose curve; note: nearly all actives have a fitted effect of over 20% in size)
Thyrotropin receptor (Homo sapiens), sequence (P16473 whole entry, looked up): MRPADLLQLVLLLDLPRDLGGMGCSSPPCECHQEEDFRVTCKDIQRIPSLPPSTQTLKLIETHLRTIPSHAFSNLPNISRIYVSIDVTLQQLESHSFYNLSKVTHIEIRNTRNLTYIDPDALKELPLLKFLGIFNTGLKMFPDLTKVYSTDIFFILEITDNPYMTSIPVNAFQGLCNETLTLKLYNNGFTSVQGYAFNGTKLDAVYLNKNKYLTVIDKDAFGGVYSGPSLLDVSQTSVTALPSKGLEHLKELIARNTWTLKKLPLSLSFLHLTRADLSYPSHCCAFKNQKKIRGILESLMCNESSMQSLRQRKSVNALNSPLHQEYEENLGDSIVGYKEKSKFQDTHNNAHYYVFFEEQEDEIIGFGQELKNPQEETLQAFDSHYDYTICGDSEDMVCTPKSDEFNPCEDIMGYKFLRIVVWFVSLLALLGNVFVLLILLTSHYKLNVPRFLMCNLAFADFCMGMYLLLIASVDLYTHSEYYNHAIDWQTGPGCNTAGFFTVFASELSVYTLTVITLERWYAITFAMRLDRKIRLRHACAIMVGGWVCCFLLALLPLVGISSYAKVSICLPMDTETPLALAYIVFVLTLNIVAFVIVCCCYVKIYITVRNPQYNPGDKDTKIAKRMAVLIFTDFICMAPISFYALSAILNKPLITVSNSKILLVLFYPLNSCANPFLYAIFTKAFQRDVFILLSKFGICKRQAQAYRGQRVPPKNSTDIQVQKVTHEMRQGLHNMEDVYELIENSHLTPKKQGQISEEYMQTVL
How it was run: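 TSHR-HEK293 cells were plated and held 18 h at 37C/5% CO2, then given compound plus Ro20-1724 and stimulated with TSH at 1.5 ng/mL final. After 30 min at room temperature, cAMP was detected with cAMP-d2/anti-cAMP-cryptate (1 h) by fluorescence.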

[15] = qHTS assay to identify small molecule phospholipidosis (PLD) inducers (AID 1259344; active = well fitted curve in the direction sought with a large enough effect; an effect the other way counts as inactive or inconclusive)
How it was run: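 Cells (HepG2, 900 per well) attach for 4 h, receive LipidTOX Red and compound together, incubate 24 h at 37 C, are fixed 30 min with paraformaldehyde/Hoechst, then imaged at one site per well.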

[16] = target: Estrogen receptor beta (Homo sapiens) (UniProt Q92731); experiment: qHTS assay to identify small molecule agonists of the estrogen receptor beta (ER-beta) signaling pathway (AID 1259377; active = well fitted activation curve with a large enough effect in the signal ratio in the repeat runs, not every such curve was filed as active; the % refers to the signal ratio)
How it was run: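 qHTS in ER-beta-UAS-bla HEK293T cells: 6 hr settling, then 16 hr compound at 37C, then LiveBLAzer substrate 2 h at RT before fluorescence reading.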

[17] = target: Estrogen receptor (Homo sapiens) (UniProt P03372); experiment: qHTS assay to identify small molecule agonists of the estrogen receptor alpha (ER-alpha) signaling pathway in the presence of an antagonist (AID 1259383; calls by dose curve; note: top concentration of the series differs between compounds; nearly all actives have a fitted effect of over 15% in size)
Estrogen receptor (Homo sapiens), sequence (P03372 whole entry, looked up): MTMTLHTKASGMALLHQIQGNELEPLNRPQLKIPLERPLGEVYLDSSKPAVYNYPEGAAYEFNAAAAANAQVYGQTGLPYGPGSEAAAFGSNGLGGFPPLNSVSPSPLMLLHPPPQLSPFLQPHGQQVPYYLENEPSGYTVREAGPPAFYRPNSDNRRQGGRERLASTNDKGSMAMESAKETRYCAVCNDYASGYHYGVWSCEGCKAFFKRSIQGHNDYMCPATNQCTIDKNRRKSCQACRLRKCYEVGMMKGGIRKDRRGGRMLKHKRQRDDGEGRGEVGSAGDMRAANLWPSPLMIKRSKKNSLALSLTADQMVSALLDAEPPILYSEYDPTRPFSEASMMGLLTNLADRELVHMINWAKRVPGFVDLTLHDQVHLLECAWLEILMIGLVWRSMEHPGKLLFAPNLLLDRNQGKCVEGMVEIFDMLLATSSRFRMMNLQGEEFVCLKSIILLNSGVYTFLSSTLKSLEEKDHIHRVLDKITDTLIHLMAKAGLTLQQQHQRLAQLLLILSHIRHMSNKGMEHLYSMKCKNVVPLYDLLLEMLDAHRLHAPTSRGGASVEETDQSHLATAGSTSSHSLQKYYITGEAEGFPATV
How it was run: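 Quantitative HTS confirmation: compounds titrated at 15 concentrations onto estrogen-deprived VM7Luc4E2 cells carrying a four-ERE luciferase construct, with ICI-182,780 present at 10.0nM final. Signal is luminescence after 22hr exposure.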
% is set by controls: 0 for no effect and ±100 for the full control effect.

CC(C)c1ccccc1C(C)C
inactive: Potency [1] | Potency [2] | Potency [3] | outcome [4] | Potency [5] | Potency [6] | outcome [7] | Potency [8] | Potency [9] | Potency [10] | Potency [11] | Potency [12] | Potency [13] | Potency [14]

O=C(c1ccccc1)c1ccc2n1CCC2C(=O)O (stereo not drawn)
inactive: Potency [1] | Potency [2] | Potency [15] | outcome [4] | Potency [5] | Potency [6] | Potency [10] | Potency [11] | Potency [12]

Cc1ccc(C)o1
inactive: Potency [1] | Potency [2] | Potency [3] | outcome [4] | Potency [5] | Potency [6] | outcome [7] | Potency [8] | Potency [16] | Potency [9] | Potency [10] | Potency [11] | Potency [12] | Potency [13] | Potency [14]

Nc1cnn([C@@H]2O[C@H](CO)[C@@H](O)[C@H]2O)c(=O)n1
inactive: Potency [1] | Potency [2] | Potency [3] | outcome [4] | Potency [5] | Potency [6] | outcome [7] | Potency [8] | Potency [16] | Potency [10] | Potency [11] | Potency [12] | Potency [17] | Potency [13] | Potency [14]
active: Potency [9] 27.3 µM

CCCC[C@H]1CN(CC2CCOCC2)C(=O)OC12CCN(C1(C)CCN(C(=O)c3c(C)ncnc3C)CC1)CC2
inactive: Potency [1] | Potency [2] | Potency [3] | outcome [4] | Potency [5] | Potency [6] | outcome [7] | Potency [8] | Potency [10] | Potency [11] | Potency [12] | Potency [13] | Potency [14]

O=S1(=O)N=C(O)c2ccccc21
inactive: Potency [1] | Potency [2] | Potency [3] | outcome [4] | Potency [5] | Potency [6] | outcome [7] | Potency [8] | Potency [10] | Potency [11] | Potency [12] | Potency [13] | Potency [14]

NC[C@H]1O[C@H](O[C@H]2[C@H](O)[C@@H](O[C@H]3O[C@H](CO)[C@@H](O)[C@H](N)[C@H]3O)[C@H](N)C[C@@H]2N)[C@H](O)[C@@H](O)[C@@H]1O
inactive: activity change, negative = cytotoxicity [1] 2.35% [at 8.39 µM] | viability change, negative = cytotoxic [2] 1.3% [at 8.39 µM] | Potency [15] | activity change, negative = cytotoxicity [4] 2.31% [at 8.39 µM] | viability change, negative = cytotoxic [5] -24.3% [at 8.39 µM] | viability change, negative = cytotoxic [6] -30.1% [at 8.39 µM] | activity change [7] 1.6% [at 8.39 µM] | activity change, negative = inhibition [8] -24.7% [at 8.39 µM] | activity change, negative = cytotoxicity [11] 5.67% [at 8.39 µM] | activity change, negative = cytotoxicity [12] 0.386% [at 8.39 µM] | cAMP activity change [13] 0.52% [at 8.39 µM, hits give high values] | activity change, negative = inhibition [14] -7.09% [at 8.39 µM]

CNS(=O)(=O)Cc1ccc2[nH]cc(CCN(C)C)c2c1
inactive: Potency [1] | Potency [2] | Potency [15] | outcome [4] | Potency [5] | Potency [6] | outcome [7] | Potency [8] | Potency [9] | Potency [10] | Potency [11] | Potency [12]

O=c1[nH]cnc2ccccc12
inactive: Potency [1] | Potency [2] | Potency [3] | outcome [4] | Potency [5] | Potency [6] | outcome [7] | Potency [8] | Potency [16] | Potency [10] | Potency [11] | Potency [12] | Potency [17] | Potency [14]

From PubChem BioAssay (Tox21)
